D1 PAM = potentiators of human D1 dopamine receptor; HEK293 TREx D1 cells, calcium flux, dopamine EC20 potentiation; potentiation, % at 10 µM; hit rate 0.036% among 360,000; P21728; in the data active = potentiation above about 30%
DRD3 antagonist = D3 dopamine receptor (human) antagonism. AID 652054. hit rate 2.5% among 360,000. max response, negative = inhibition, %. P35462. D3R cells, DiscoveRx beta-arrestin luminescence, antagonist mode; active compounds read low; in the data active = max response below about -50%; inconclusive = no clear call, values can overlap the other calls
Target sequence (P35462 whole entry, looked up): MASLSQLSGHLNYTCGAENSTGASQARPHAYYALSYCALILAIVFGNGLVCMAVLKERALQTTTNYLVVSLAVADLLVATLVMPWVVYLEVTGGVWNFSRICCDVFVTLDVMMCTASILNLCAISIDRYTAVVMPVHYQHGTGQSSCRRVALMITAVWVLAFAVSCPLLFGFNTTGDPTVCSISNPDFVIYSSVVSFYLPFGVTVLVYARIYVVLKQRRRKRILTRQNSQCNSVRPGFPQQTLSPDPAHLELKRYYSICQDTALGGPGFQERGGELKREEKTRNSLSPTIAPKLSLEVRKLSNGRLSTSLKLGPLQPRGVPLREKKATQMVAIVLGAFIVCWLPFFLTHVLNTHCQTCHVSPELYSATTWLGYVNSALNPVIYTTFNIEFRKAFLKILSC
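Cells plated overnight at 1500 cells/well, then exposed to library compounds with dopamine controls for 90 minutes at 37 degrees C. DiscoveRx reagent added for 30–60 minutes at room temperature; luminescence read, quantitative HTS format.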
D3 ag = activates the human D3 dopamine receptor; P35462; D3R DiscoveRx beta-arrestin cells, luminescence, 90 min; hit rate 0.58% among 410,000; max activation, %; in the data active = max activation above about 30%
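Cells at 1500/well, incubated overnight, then treated with pinned compounds (dopamine as control) for 90 min at 37 degrees C. DiscoveRx reagent added for 30 - 60 minutes at room temperature; luminescence read.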
D1 ag = agonists of human D1 dopamine receptor; P21728; HEK293 T-REx D1 cells, calcium flux, agonist mode; activation, % at 2 µM; hit rate 1% among 360,000; AID 504660; in the data active = activation above about 30%
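Tetracycline-induced HEK293 TREx D1 cells, force-coupled to calcium signalling, were dye-loaded with a no-wash calcium kit. Compound was pin-added after a 10 s baseline. Fluorescence was read kinetically at 1 cycle/s for 180 s, with calcium rises flagged as agonism.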
D1 antagonist = human D1 dopamine receptor antagonism | P21728 | HEK293 TREx D1 cells, calcium flux, dopamine EC80; active compounds read low | activity change, negative = inhibition, % at 10 µM | hit rate 3.2% among 360,000 | AID 504652; in the data active = activity change below about -30%
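Tetracycline-induced HEK293 T-REx cells with force-coupled D1 receptor were loaded with a no-wash calcium dye. Compound was added after a 10 s baseline and read kinetically for 180 s; EC80 dopamine was then added and calcium flux followed another 180 s.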
Each line names hits and unclear results; the compound was inactive in the other large screens. An excerpt weighted towards active compounds, which were near 6.1% of everything screened.

CC1Cc2ccccc2N1CC(=O)Nc1ccc2c(c1)OCCCO2 (centres undefined)	D3 ag 67
CCOC(=O)CN(C(=O)CSc1nnc2c(n1)[nH]c1ccccc12)c1ccccc1	DRD3 antagonist -73
CC1CCCCC1NC(=O)C1CCC(CNS(=O)(=O)c2cccc3cccnc23)CC1 (centres undefined)	D1 antagonist -37
COc1ccccc1NC(=O)NNC(=O)CCN1CCOCC1	none
C=C(CC[C@@H](O)C(C)(C)O)[C@H]1CC[C@]2(C)[C@@H]1CCC1[C@@]3(C)CCC(=O)C(C)(C)C3CC[C@]12C (some centres undefined)	D3 ag 43 (no result: D1 PAM, D1 ag, D1 antagonist)
CCOC(=O)Cn1c(=O)c2c(nc3n2CCN3c2ccc(CC)cc2)n(C)c1=O	none (no result: DRD3 antagonist)
Cc1n[nH]c(C)c1CCCCOc1ccccc1[N+](=O)[O-]	D1 antagonist -32.7
O=C(/C=C/[C@H]1O[C@@H](n2ccc(=O)[nH]c2=O)[C@H](O)[C@@H]1O)N1CCN(CCc2ccccc2)CC1	none (no result: D1 PAM, D1 ag, D1 antagonist)
Cc1cc(C)cc(NC(=O)c2ccc(CN3CCc4ccccc4C3)cc2)c1	DRD3 antagonist -67
Cn1nnnc1Sc1ncnc2scc(-c3ccccc3F)c12	none (no result: DRD3 antagonist, D3 ag)
Nc1ccn([C@@H]2O[C@H](C(=O)N[C@H](CO)c3ccccc3)[C@@H](O)[C@H]2O)c(=O)n1	none (no result: D1 PAM, D1 ag, D1 antagonist)
CC[C@@H](NCCCn1ccc(NC(=O)OCc2ccccc2)nc1=O)c1ccccc1	none (no result: D1 PAM, D1 ag, D1 antagonist)
CN(C)c1ccc(CNC(=O)C2CCN(S(=O)(=O)c3ccc4[nH]c(=O)ccc4c3)CC2)cc1	D1 antagonist -41 (no result: DRD3 antagonist)
CC(C)N1CC=C2C(C#N)=C(N)C(C#N)(C#N)[C@H](c3ccoc3)[C@H]2C1	none (no result: DRD3 antagonist, D3 ag)
Cc1ccc(O)c(CNc2cnc3ccccc3c2)c1	D1 antagonist -31
CCOC(=O)c1ccc(NS(=O)(=O)c2ccc(Cl)nc2)cc1	none (no result: DRD3 antagonist, D3 ag)
Cc1cccc(C)c1NC(=O)Nc1nnc([C@H]2C[C@H](O)[C@@H](CO)O2)s1	none (no result: D1 PAM, D1 ag, D1 antagonist)
Cc1ccccc1C(C)NC(=O)COC(=O)Cn1cc(C(F)(F)F)ccc1=O (centres undefined)	none
O=c1[nH]c(C(F)(F)F)nc2ccccc12	DRD3 antagonist -60.3
O=C(Nc1cc(-c2nc3cc(Cl)ccc3o2)ccc1Cl)c1ccco1	none (no result: DRD3 antagonist)
Oc1ccc(-c2ccccc2)cc1CN1CCCCCC1	DRD3 antagonist -93
O=C(NCCN1CCN(c2ccccc2F)CC1)C1CC(=O)N(C2CCCC2)C1 (centres undefined)	DRD3 antagonist -66.5 (no result: D1 PAM, D1 ag, D1 antagonist)
CCN1C(=O)[C@H]2[C@@H](c3ccc(-c4ccc(OC)cc4)cc3)N[C@@](C)(C(=O)OC)[C@H]2C1=O	none
COc1ccc(NS(=O)(=O)c2cccc(C(=O)N/N=C/c3cccs3)c2)cc1	DRD3 antagonist -52
Oc1c(Cl)cc(Cl)cc1Sc1cc(Cl)cc(Cl)c1O	D1 antagonist -56 (no result: DRD3 antagonist)
CCCCCc1cc(=O)oc2c(C(CCN3CCN(c4ccccc4)CC3)c3ccc4c(c3)OCO4)c(OC)cc(OC)c12 (centres undefined)	DRD3 antagonist -69, D1 antagonist -31
Cc1ccc(CN2CCN(/N=C\c3cccc([N+](=O)[O-])c3)CC2)cc1	DRD3 antagonist -56
Cn1cccc1-c1nc2ccccc2n1Cc1ccccc1	DRD3 antagonist -54
CCOC(=O)C1=C(C)NC(=O)NC1c1ccc(N(C)C)cc1 (centres undefined)	D1 antagonist -31
COc1ccc(Cl)cc1NS(=O)(=O)c1cccc(C(=O)NC2CCN(Cc3ccccc3)CC2)c1	DRD3 antagonist -104 (no result: D1 PAM, D1 ag, D1 antagonist)
CCCNC(=O)Cn1c(=O)n(CC2CCC(C(=O)NC)CC2)c(=O)c2sccc21 (centres undefined)	none (no result: DRD3 antagonist)
C=CCOC(=O)C1=C(C)NC(C)=C(C(=O)OCC=C)C1c1ccco1	D1 antagonist -30
Cc1ccn(CC(=O)N/N=C/c2cc([N+](=O)[O-])ccc2O)n1	DRD3 antagonist inconclusive
CCOC(=O)c1ccc(S(=O)(=O)N2CCN(CC(=O)NC(=O)NC(C)(C)C)CC2)cc1	DRD3 antagonist -71
O=C(O)c1cccc(S(=O)(=O)N2CCN(S(=O)(=O)c3ccc4c(c3)OCCO4)CC2)c1	none (no result: DRD3 antagonist, D3 ag)
C#CCOCCOCCOCCNc1nc(N2CCN(C(=O)CCCCCCCCCCNC(=O)[C@H]([C@@H](C)CC)n3cc(CCCCCN)nn3)CC2)nc(N2CCN(C(=O)CCCCCCCCCCNC(=O)[C@H]([C@@H](C)CC)n3cc(CCCCN=C(N)N)nn3)CC2)n1	none (no result: DRD3 antagonist, D3 ag)
Cc1ccc(CNC(=O)Cc2csc3ccccc23)cc1	none (no result: DRD3 antagonist)
COc1ccc(/C=C/C(=O)NCC(=O)N/N=C/c2cc(Br)ccc2OC)cc1	DRD3 antagonist -58
c1ccc(COc2cccc(CN3CCc4ccccc4C3)c2)cc1	DRD3 antagonist -87
COc1ccc(Cl)cc1NC(=O)N1CCN(C2CCCCC2)CC1	DRD3 antagonist -57
CCOC(=O)c1ccc(NC(=O)CCc2c(C)nc3c(c(C)nn3C(C)(C)C)c2C)cc1	none (no result: DRD3 antagonist)
CC(=O)Nc1cc(-c2ccc(N)cc2)cn2c(-c3cccc(C(F)(F)F)c3)cnc12	none (no result: D1 PAM, D1 ag, D1 antagonist)
CN(C)CCC(=O)N1c2ccccc2Sc2ccc(C(F)(F)F)cc21	DRD3 antagonist inconclusive
Cc1nc2ccc(NC(=O)c3ccc(Br)o3)cc2s1	D1 antagonist -31
CCOC(=O)c1ccc(NC(=O)CN2C(=O)c3cccnc3Oc3ccc(Cl)cc32)cc1	none (no result: DRD3 antagonist)
COc1cccc(NS(=O)(=O)c2c(C)nc3sccn3c2=O)c1	D1 antagonist -43
CC(C)(C)OC(=O)N1CCC(c2c(C(=O)N3CCN(c4ccccc4)CC3)cnn2-c2ccccc2)CC1	none (no result: DRD3 antagonist)
CCOc1cc(/C=C2\SC(=S)N(Nc3ccccc3)C2=O)ccc1O	DRD3 antagonist inconclusive, D1 ag 40, D1 antagonist -47
O=S(=O)(c1cnc(Cl)c(Cl)c1)N1CCc2ccccc21	none
CC1CCN(CCOc2cccc(Br)c2)CC1	DRD3 antagonist -75
CCC(c1nnnn1C(C)(C)C)N1CCN(c2cc(Cl)ccc2C)CC1 (centres undefined)	DRD3 antagonist -56
O=C1/C(=C/c2ccc(O)c(O)c2)SC(=S)N1Nc1ccccc1	D1 ag 48
COc1cc2nc(Nc3ccc(C)c(Cl)c3)nc(N)c2cc1OC	none
Cc1ccc(S(=O)(=O)NCCC(=O)O)cc1	none
CCc1ccccc1OCCCCN1CCCCC1	DRD3 antagonist -87.4, D1 antagonist -56.4
CN(C)c1ccc(CNC(=O)C2CCN(S(=O)(=O)c3ccc4c(c3)oc(=O)n4C)CC2)cc1	none
Nc1cc(=O)[nH]c(SCc2ccc(Cl)cc2Cl)n1	D3 ag 30
O=C(CCCN1C(=O)c2cccnc2C1=O)Nc1ccc(Br)cc1	D1 antagonist -55
O=C(N/N=C/c1ccc(O)cc1O)C(=O)N/N=C/c1ccc(O)cc1O	D3 ag 39.5
Cc1nn(-c2ccccc2)c2[nH]c(=O)c(CNCC3CCCO3)cc12 (centres undefined)	DRD3 antagonist -82.5
CCOc1ccc(NS(=O)(=O)c2c(C)nc3sccn3c2=O)cc1	D1 antagonist -34

Screening results from PubChem.
